Measurements reported in PubChem BioAssay AID624305 (National Center for Advancing Translational Sciences (NCATS), 2012).
Records with an inconclusive call do not appear. Calls of active or inactive are those of the source. Calls come from the whole dose curve; as a rule, active = well fitted activation curve with a large enough effect; inconclusive = small, poorly fitted or top-dose-only effect; inactive = no such curve, though single readings can be large or run the other way.

Assay: qHTS assay for re-activators of p53 using a Luc reporter: Hit Validation; note: nearly all actives have a fitted effect of over 75% in size
Conditions: p53-responsive luciferase reporter cells, luminescence, H1299 line expressing heat-sensitive Ala138Val p53; series mostly up to 46.1 µM
How it was run: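 Hit confirmation with a 1:5 dilution series, at 37 deg C for 24 hrs, in H1299 cells co-expressing temperature-sensitive p53-A138V and p53-responsive luciferase. Nocodazole served as control; luminescence read after 10 min with detection reagent.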
Potency is the fitted concentration of half-maximal effect.

Potency, inactive:
COc1ccc(N2CCN(CCCNC(=O)C3(S(=O)(=O)c4ccc(Cl)cc4)CC3)CC2)cc1
COc1ccccc1C(=O)NC(=S)NNC(=O)c1sc2ccccc2c1Cl
NC(=O)c1cc2ccc(O)cc2oc1=Nc1ccccc1
COc1cc(NC(=O)CN2C(=O)COc3ccc(S(=O)(=O)N4CCCC4)cc32)cc(OC)c1
COc1cc(C(=O)NCC(=O)Nc2c(C)cccc2C)ccc1OCc1ccccc1
O=C(COC(=O)c1cn(-c2ccccc2)nc1-c1ccc(F)cc1)Nc1ncc(Cl)cc1Cl
Cc1nc(NCCc2ccccc2)c2nnn(Cc3ccccc3Cl)c2n1
Cc1c(C(=O)N(C)c2ccccc2Cl)cnn1-c1ccccc1

Potency, active:
CCOC(=O)c1c(C)[nH]c(C(=O)CSc2ccccc2)c1C 517 nM
Cc1cc(NC(=O)c2ccco2)sc1C 18400 nM
O=c1c2ccccc2oc2ccc(-c3ccc4cc[nH]c4c3)cc12 411 nM
O=C(COC(=O)c1ccc(-c2nnc(-c3ccccc3)o2)cc1)c1ccccc1 2910 nM
Cc1ccc2nc(-c3ccc(NC(=O)COC(=O)c4ccc(Br)o4)cc3)sc2c1 51.7 nM
O=c1oc(-c2ccc(O)c(O)c2)cc2cc(O)cc(O)c12 11600 nM
O=C(Nc1ccc2ccccc2c1)c1ccc(Cl)cc1Cl 291 nM
O=C(COC(=O)C12CC3CC(CC(O)(C3)C1)C2)Nc1ccc(Br)cc1F 14600 nM
Cc1c(C(=O)N2CCc3ccccc32)oc2c1C(=O)CC(C)(C)C2 4110 nM
